Reference: PubChem BioAssay (NCI)
The panel holds about 83,000 compounds, 20% with a hit somewhere; the sample as a whole holds those more often.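 Step 1: grow cells in 96-well plates. Step 2: add test compound at a single concentration. Step 3: incubate 48 h. Step 4: record percent growth.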 Unmarked numbers belong to inactive results. Calls of active or inactive are those of the source.

system: U251 CNS; assay: NCI-60 one-dose screen, 48 h (100 = growth as untreated, 0 = no growth, -100 = all killed); conditions: 10 µM unless noted
Description: Growth inhibition of the U251 human tumor cell line is measured as a screen for anti-cancer activity. Cells are grown in 96 well plates and exposed to the test compound for 48 hours. Compounds are tested at a single concentration, which is 10^-5 M for most compounds. The reported endpoint is percent growth (GI% or GIPRCNT), where numbers from 0 - 100% represent growth inhibition, and numbers from -100% - 0 represent cell death. For example, a value of 40 represents 60% growth inhibition. A value of 0 means no net growth occurred over the course of the experiment. A value of -40 indicates 40% of cells at the beginning of the experiment died by the end of the experiment. A value of -100 means all cells are dead at the end of the experiment.
NCI-60 Human Tumor Cell Lines Screen was performed using the standard one-dose NCI protocol, which is described in more detail at https://dtp.cancer.gov/discovery_development/nci-60/default.htm.
Compounds with GIPRCNT values below 10 were considered active. Activity score was based on GIPRCNT using the following formula: […]
Score is 0 for GIPRCNT values of 100 or above, 50 for GIPRCNT values of 0, and 100 for GIPRCNT values of -100.

| Compound | growth |
| --- | --- |
| C/C=C(/C)n1cnc2c(Nc3ccccn3)nc(Cl)nc21 | 99.8% |
| O=C(CN1CCN(c2cc3c(cc2F)c(=O)c(C(=O)O)cn3C2CC2)CC1)N/N=C/c1ccco1 | 96.7% |
| O=C(NCc1cccc(CNC(=O)Nc2nc3ccccc3[nH]2)c1)Nc1nc2ccccc2[nH]1 | -77.9% (active) |
| C=C(C)[C@@H]1CCC[C@]2(C(=O)O)CC[C@]3(C)[C@@H](CC[C@@H]4[C@@]5(C)C/C(=C/c6ccncc6)C(=O)C(C)(C)[C@@H]5CC[C@]43C)[C@@H]12 | 17% |
| COc1cnc2c(c1)C(=O)c1c-2n(CCCCl)c(=O)c2ccncc12 | 33.6% |
| CC(C)(C)n1cc(-c2ccnc(NCCCNS(=O)(=O)c3cccc4ccccc34)c2)c(-c2cccc(F)c2)n1 | 65% |
| Cc1ccc(-c2nc(/C=C3/C(=O)Nc4ccc(F)cc43)c3ccccn23)cc1 | 64.3% |
| CCCCCCCCCCCCCCCCCCOc1ccccc1CC(=O)NCC[N+]1(C)CCCCC1 | 16.3% |
| CCO/C=N/C1=C(C#N)C(c2ccc(F)cc2)c2sc3c(F)cccc3c2O1 (stereo not given) | 26.6% |
| COc1ccc(N2CCC(=S)NC2=S)cc1 | 101% |
| O=S(=O)(NCCNc1nccc(-c2c(-c3cccc(O)c3)nc3occn23)n1)c1ccc(Br)cc1 | 41% |
| CNCc1cccc2c1OCCOCCOCCNS(=O)(=O)c1ccc(cc1)-c1cnc(N)c(n1)C(=O)N2 | 14.1% |
| COc1cc(C(=O)c2c(-c3ccccc3)oc3c(OC)cccc23)cc(OC)c1OC | 14.2% |
| CCCn1nc(C(=O)N(C)Cc2ccccc2)c2c1CCC(N1CCc3ccccc31)C2 (stereo not given) | 96.9% |
| N#C/C(=C\c1cn(Cc2ccccc2)c2ccccc12)C(=O)Nc1ncc(Cc2ccccc2Cl)s1 | -9.08% (active) |
| C=C1C(=O)O[C@H]2[C@H]1CC/C(COC(=O)/C=C\C(=O)NCc1ccc(Cn3c(=O)sn(CCCCC)c3=O)cc1)=C\CC[C@@]1(C)O[C@@H]21 | 84.4% |
| Cc1ccc(-c2nc(-c3cn(C)c4ncccc34)cs2)cc1 | -7.83% [100 µM] (active) |
| Cc1ccc(NC(=O)Cn2c(Br)nc3c2c(=O)n(C)c(=O)n3C)cc1 | 4.05% (active) |
| Cc1n[nH]c2ccc(Br)cc2c1=O | 100% |
| COc1cc2nc3sc(C(=O)Nc4ccc(C(=O)OC(C)C)cc4)c(C(=O)Nc4ccc(Cl)cc4C)n3c(=O)c2cc1OC | 66.3% |

| Compound | growth |
| --- | --- |
| C=C(C)[C@@H]1CCC[C@]2(C(=O)N3CCN(C)CC3)CC[C@]3(C)[C@@H](CC[C@@H]4[C@@]5(C)CC/C(=N\NC(=O)c6ccncc6)C(C)(C)[C@@H]5CC[C@]43C)[C@@H]12 | 99.8% |
| CCN(CC)CCN1C(=O)c2c(c(C)c3c(oc4ccc(O)cc43)c2C)C1=O | -23.8% (active) |
| COc1cc(NC(=O)c2cncnc2Nc2ccc3c(ccn3Cc3ccccn3)c2)cc(OC)c1 | 45.9% |
| CC(C)=CCNc1ncnc2c1ncn2C1OC(CO)C(O)C1O (stereo not given) | 35.2% [1 mM] |
| Cc1cccc[n+]1C1c2ccccc2-c2ccccc21 | 83.1% |
| COC(=O)c1c2c(c(C)[n+]([O-])c1C)C(=O)C(NCc1cccc(Cl)c1)=CC2=O | -6% (active) |
| Clc1c(Cl)[n+](Cc2ccc3ccccc3c2)cn1Cc1ccc2ccccc2c1 | -82.6% (active) |
| CN1CCN(CCCOc2cccc3nc(Nc4ccc(F)c(F)c4)ccc23)CC1 | -70.3% (active) |
| CN(Cc1ccccc1)c1nc(Cl)c(C2CC(c3ccccc3)=NN2c2ccccc2)s1 (stereo not given) | 90.2% |
| NNCCc1ccc(NC(=O)CCCc2ccc(C(=O)Nc3ccccc3N)cc2)cc1 | 54.1% |
| O=C(/C=C/C12c3ccccc3C(c3ccccc31)C1C(=O)NC(=O)C12)c1ccc(Br)cc1 (stereo not given) | 29.2% |
| C=C(C)[C@@H]1CC[C@]2(COC(C)=O)CC[C@]3(C)[C@H](CC[C@@H]4[C@@]5(C)CCCN(C(C)=O)C(C)(C)[C@@H]5CC[C@]43C)[C@@H]12 | 6.47% (active) |
| Cn1cc(-c2nn3cc(-c4cccs4)nc3s2)c2cc(F)ccc21 | 26% |
| O=c1c2c3c(sc2n2c(-c4cc(-c5ccccc5)no4)nnc2n1Cc1ccccc1)CCCC3 | 94.3% |
| Cc1ccc(S(=O)(=O)OCCCOS(=O)(=O)c2ccc(C)cc2)cc1 | 96.4% |
| CN(C)CCCC1(c2ccc(F)cc2)OCc2cc(-c3ccc4cc[nH]c4c3)ccc21 (stereo not given) | 17.5% |
| COC(=O)CCC/C=C\C[C@H]1C=CC(=O)/C1=C/C[C@@H](O)C/C=C\CC(F)(F)F | -69.1% (active) |
| Nc1nc(NC(=O)Nc2ccc(C(=O)O)cc2)nn1-c1ccc(S(N)(=O)=O)cc1 | 93.2% |
| OCCNCCNC(Cc1ccc(Cl)cc1)c1ccccc1 (stereo not given) | 94.2% |
| COc1cccc(-c2cc(-c3cccc(Cl)c3)c(C#N)c(=O)[nH]2)c1 | 73.2% |
